# hcDAF-12 act – activates DAF-12 receptor from parasite H. contortus; activation, % at 6.8 µM; actives 1.4% (n = 370,000); HEK293 hcDAF-12 lit1-tk-luc reporter, luminescence; 0% DMSO, 100% Δ7-dafachronic acid;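 active = activation above the mean of all tested compounds plus 3 SD, cut at about 5.5% in these data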;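 also: 100% = response to 3 µM Δ7-dafachronic acid high control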
# DAX1 inh-1 – DAX1 (NR0B1) inhibition, primary screen. HEK293T StAR-luciferase reporter, SF-1/DAX-1 repression relief. inhibition, % at 6.8 µM. actives 1.1% (n = 370,000);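 active = inhibition above the mean over all tested compounds plus 3 SD, cut at about 3.6% in these data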;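 also: 0% = DAX-1 cells with DMSO and 100% = cells lacking DAX-1 with DMSO; higher inhibition means more luminescence from relief of DAX-1 repression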
# hgDAF-12 ag – hgDAF-12 agonism, primary luciferase screen. HEK293 GAL4-hgDAF12 UAS-luciferase reporter, agonist luminescence; normalized to butyrate control. activation, % at 6.8 µM. actives 1.8% (n = 370,000). AID 687014;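 active = activation above a cutoff set at the mean of all screened compounds plus 3 SD, cut at about 10% in these data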;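 also: 0% = DMSO wells and 100% = sodium butyrate wells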
# DAX1 inh-2 – inhibits human nuclear receptor DAX1 | actives 0.99% (n = 340,000) | inhibition, % at 6.75 µM | AID 504766 | HEK293 Gal4-DAX1 luciferase reporter, luminescence | P51843;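 active = inhibition above the mean over all tested compounds plus 3 SD, cut at about 4.2% in these data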;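 also: 0% = DAX1-transfected cells with DMSO and 100% = empty-vector control cells with DMSO; inhibition shows as a rise in luminescence from relieved DAX1 repression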
# Target sequence (P51843 207-470 limits assumed): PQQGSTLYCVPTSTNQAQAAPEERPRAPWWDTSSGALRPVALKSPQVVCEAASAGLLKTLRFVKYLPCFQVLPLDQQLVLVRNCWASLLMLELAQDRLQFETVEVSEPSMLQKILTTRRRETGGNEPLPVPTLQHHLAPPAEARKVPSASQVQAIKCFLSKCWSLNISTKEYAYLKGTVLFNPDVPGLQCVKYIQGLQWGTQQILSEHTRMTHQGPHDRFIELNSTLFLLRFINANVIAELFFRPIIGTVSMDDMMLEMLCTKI
# ssDAF-12 act – activates DAF-12 receptor from parasite S. stercoralis. HEK293 ssDAF-12/GRIP1 lit1-tk-luc reporter, luminescence; % of 3 µM dafachronic acid response. AID 652126. actives 1% (n = 370,000). activation, % at 6.8 µM;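 active = activation above the mean over all tested compounds plus 3 SD, cut at about 0.9% in these data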;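 also: 0% = DMSO-only wells and 100% = 3 µM delta7-dafachronic acid wells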
# SMARCA2 activ – increases SMARCA2 function in MMTV reporter cells | activation, % at 9.1 µM | AID 652017 | MG213 cells, MMTV-luciferase reporter, dexamethasone, overnight | actives 1% (n = 370,000); in the data active = activation above about 7.8%;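 also: 0% = vehicle wells and 100% = reference activator wells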
# LXR ag – activates human LXR-beta, counter-screen for hcDAF-12 agonists | shares compounds with hcDAF-12 act | HEK293 Gal4-LXR tk-luc reporter, luminescence, 24 h; normalized: DMSO 0%, positive control 100% | activation, % at 6.8 µM | 3,400 tested, under 10 active | AID 743027;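 active = mean percent activation of the reporter above a cutoff set as the average over tested compounds plus their standard deviation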
# hcDAF12 conf – confirmation of H. contortus DAF-12 agonists; shares compounds with hcDAF-12 act; HEK293 hcDAF-12 lit1-tk-luc reporter, luminescence; % of Δ7-dafachronic acid response; activation, % at 6.8 µM; actives 61% (n = 3,400); AID 743032;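 active = mean activation across triplicate tests above the threshold derived from the earlier primary screen, cut at about 5.5% in these data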;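 also: 0% = DMSO only wells and 100% = 3 µM Δ7-dafachronic acid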
# * = called active by the depositor; · = not tested or not shown. Rows were chosen to be rich in hits. Some 4.8% of all compounds tested hit in one or more screens of this group.
SMILES,hcDAF-12 act,DAX1 inh-1,hgDAF-12 ag,DAX1 inh-2,ssDAF-12 act,SMARCA2 activ,LXR ag,hcDAF12 conf
COc1ccc(-c2nc3c4ccccc4ccn3c2CN2CCCCC2)cc1,7.0*,-0.2,4.1,1.7,-0.7,-0.9,-0.4,1.2
Cc1c(C(=O)Nc2cccc([N+](=O)[O-])c2)csc1-c1ccccc1,3.4,2.8,3.7,1.0,0.0,2.8,·,·
Cc1cccc(C(=O)N/N=C2/SCC(=O)N2Cc2ccccc2)c1,-0.2,0.6,-2.2,-0.2,-1.2,-4.9,·,·
COc1ccc(C2NC(=O)c3ccccc3O2)cc1 (stereo not given),1.0,0.0,0.2,-0.8,-1.0,-1.5,·,·
COc1ccc(/C=C/C(=O)C2C(=O)C=C(C)OC2=O)cc1O (stereo not given),12.9*,0.3,5.6,0.9,1.6*,1.2,0.2,3.4
COc1ccc(-n2nnnc2SCc2nc3ccccc3s2)cc1,8.1*,1.2,9.4,1.4,1.1*,5.9,1.0,11.2*
COC(=O)[C@]12C[C@H](CC(=O)N3CCOCC3)C(=O)N(Cc3ccc4c(c3)OCO4)C1=C[C@H](COCc1ccccc1)O[C@@H]2C,-0.2,-0.7,0.0,·,-1.5,-4.8,·,·
Cc1ccn2cc(-c3ccc(O)c(O)c3)nc2c1,7.0*,3.0,9.1,-2.2,0.7,0.5,1.3,7.5*
NS(=O)(=O)c1ccc(CCNc2nc3c(-c4cccc(F)c4)nnn3c3ccccc23)cc1,7.1*,0.1,0.5,2.1,1.3*,0.8,-0.6,1.0
O=C(O)C1Cc2ccccc2-c2ccccc2C1,0.8,-0.3,3.7,-0.5,-1.8,-1.4,·,·
CCN(C(=O)c1cc(OC)c(OC)c(OC)c1)C1CCCCC1,-0.9,0.3,-1.4,0.8,-1.1,-1.7,·,·
CC(=O)N1N=C(c2ccccc2O)OC1(C)CC(=O)Nc1ccccc1 (stereo not given),6.8*,-0.4,-1.2,3.5,-0.2,-1.2,-0.3,3.9
O=C(NCc1cccnc1)c1csc([C@@H]2C[C@H](O)[C@@H](CO)O2)n1,-1.1,0.5,2.0,·,-0.9,-0.3,·,·
CC(=O)/C=C(/C)NC(Cc1c[nH]c2ccccc12)C(=O)O (stereo not given),2.1,0.7,2.6,0.5,0.2,-2.2,·,·
Cc1cccc(SCC(=O)Nc2ccc3c(c2)OCCO3)c1,7.1*,0.6,4.8,0.5,0.1,0.6,0.6,5.8*
O=C(O)[C@@H]1Cc2c([nH]c3ccccc23)C2CCC(=O)N21 (stereo not given in full),7.6*,0.0,-0.3,-0.7,1.6*,-2.3,-0.4,0.2
Cc1cccc(N2O[C@H]3C=C[C@@H]2C3)n1,9.4*,0.2,2.1,·,-0.3,-1.3,-0.1,5.6*
FC(F)(F)c1cccc(-c2noc(CN3CCOCC3)n2)c1,-2.6,-0.3,-0.3,2.5,-0.3,-0.5,·,·
N#C/C(=C\c1ccccc1OCC(=O)O)c1nc2ccccc2[nH]1,7.8*,0.6,5.5,2.2,0.3,1.1,-0.2,3.6
O=c1c2ccccc2cnn1-c1ccc(Cl)cc1,12.1*,2.9,16.8*,1.3,1.9*,7.4,1.6,10.2*
CN(C)c1ccc(/C=N/Nc2nncc3ccccc23)cc1,8.0*,3.6,14.4*,2.1,1.4*,3.1,2.1,11.3*
CC1(C(=O)NCCC#N)CCN1C(=O)C1(c2ccccc2)CC1 (stereo not given),-0.6,0.3,-0.7,·,-1.4,0.5,·,·
c1ccc2sc(NCC3CCCO3)nc2c1 (stereo not given),8.2*,4.2*,10.1,3.8,0.2,2.2,0.6,4.5
